From PubChem BioAssay (Tox21) come the findings set out here.

Results filed as inconclusive are left out. Values without a mark were called inactive. Calls come from the whole dose curve; as a rule, active = well fitted cell-killing curve with a large enough effect in the repeat runs; inconclusive = weak or mixed curves, or effect the other way; inactive = flat fitted curve, though single readings scatter. Where a SMILES comes first, the peptide text is derived from it. [ ]: non-standard residue; d: D form. pGlu = O=C1CC[C@@H](C(=O)O)N1
% is set by controls: 0 for no effect and ±100 for the full control effect.

The assay in a line: qHTS assay to identify small molecule agonists of the TGF-beta/Smad signaling pathway - cell viability counter screen (AID 1346829). Note: top concentration of the series differs between compounds; nearly all actives have a fitted effect of over 45% in size. The note with it: SBE-bla HEK293T viability, CellTiter-Glo luminescence, 5 h; series mostly up to 76.8 µM; activity change, negative = cytotoxicity: at the top concentration. The text has this:
National Center for Advancing Translational Sciences [NCATS]
NIH Chemical Genomics Center [NCGC]
U.S. Environmental Protection Agency [EPA]
National Institutes of Environmental Health Sciences [NIEHS]
National Toxicology Program [NTP]
U.S. Food and Drug Administration [FDA]
Transforming growth factor beta (TGF-beta) superfamily consists of a large number of structurally related dimeric proteins that act as hormones or local mediators in regulating a wide range of biological functions. This superfamily includes TGF-betas themselves, the bone morphogenetic proteins (BMPs) and the activins. These ligands induce oligomerization of serine/threonine receptor kinases and phosphorylate the cytoplasmic signaling molecules of Smad protein family. CellSensor SBE-bla HEK 293T cell line (Life Technologies, Carlsbad, CA), responsive to TGF-beta was used to screen Tox21 10K compound library for identification of agonists/antagonists of the Smad signaling pathway. This cell line contains a beta-lactamase reporter gene under control of the Smad binding element (SBE) stably integrated into HEK 293T cells. Also cytotoxicity of the compounds was tested in parallel by measuring the cell viability using CellTiter-Glo assay system in the same wells.
Tox21 Assay Protocol Summary:
SBE-bla HEK 293T cells were dispensed at 4,000/well in 6 uL of assay medium into black wall/clear-bottom 1536-well plates using a Multidrop Combi (ThermoFisher Scientific, Waltham, MA) dispenser. After the assay plates were incubated at 37 C and 5% CO2 for an overnight, 23 nL of compounds dissolved in DMSO, positive controls or DMSO only was transferred to the assay plate by a Pintool station (Kalypsys, San Diego, CA). The assay plates were incubated at 37 C and 5% CO2 for 5 hr. One uL of LiveBLAzer B/G FRET substrate (Life Technologies) was added using a Flying Reagent Dispenser (FRD, Aurora Discovery, San Diego, CA) and the plates were incubated at room temperature for 2 hr. Fluorescence intensity (405 nm excitation, 460 nm and 530 nm emissions) was measured using an Envision plate reader (PerkinElmer, Shelton, CT). For cytotoxicity read, 4 uL of CellTiter-Glo reagent (Promega Corporation, Madison, WI) was added to each well of the assay plates using FRD. After 30min incubation at room temperature, the luminescence intensity was measured using ViewLux plate reader (PerkinElmer).
Background: In qHTS, concentration-response curves come from the screen itself.
As to `Cc1ncc([C@@H](CCCCCCc2ccc3c(n2)NCCC3)CC(=O)O)cn1`, the “activity change, negative = cytotoxicity” value is -29%.
Next, `NO`: 6.59%; `O=C(O)CC(C(=O)O)S(=O)(=O)O` (stereo not given): -15.4%; `Nc1c2c(nc3c1CCC3)CCCC2`: -0.589% [at 35.3 µM].
For `CCOC(=O)C(=O)CCCCCCl`, the “activity change, negative = cytotoxicity” value was -12.1% [at 35.3 µM].
Consider `C[C@H]1C[C@H]2[C@@H]3CCC4=CC(=O)C=C[C@]4(C)[C@H]3C(=O)C[C@]2(C)[C@@]1(O)C(=O)CO`, for which the “activity change, negative = cytotoxicity” value is 5.71% [at 35.3 µM].
Take `CC[N+](CC)(CC(=O)Nc1c(C)cccc1C)Cc1ccccc1` (tested in a mixture with another compound): the “activity change, negative = cytotoxicity” value was 2.84% [at 35.3 µM].
For `CCCCN(CCC(=O)OCC)C(C)=O` the value was 3.02%; for `CCCCCCC#CC(=O)OC`, 2.08%; for `CCCCCC(=O)OCCc1ccccc1`, 3.69%.
`CC(=O)N1C[C@H](O)C[C@H]1C(=O)O`: the “activity change, negative = cytotoxicity” value was 0.111% [at 35.3 µM].
Turning to `CC1=CCC(O)(C(C)C)CC1` (stereo not given), the “activity change, negative = cytotoxicity” value is 0.767%.
Next, `C=CCOCC(O)CO` (stereo not given): -6.91%; `CC(C)(C)c1ccc(-c2ccc(C(C)(C)C)cc2)cc1`: -21.4%.
Next, `CC1=C(C/C=C(\C)CCC[C@H](C)CCC[C@H](C)CCCC(C)C)C(=O)c2ccccc2C1=O`: -16.4% [at 35.3 µM]; `CCNC(=O)[C@@H]1CCCN1C(=O)[C@H](CCCN=C(N)N)NC(=O)[C@H](CC(C)C)NC(=O)CNC(=O)[C@H](Cc1ccc(O)cc1)NC(=O)[C@H](CO)NC(=O)[C@H](Cc1c[nH]c2ccccc12)NC(=O)[C@H](Cc1cnc[nH]1)NC(=O)[C@@H]1CCC(=O)N1` ([pGlu]HWSYGLRP-NHEt): 0.612% [at 35.3 µM]; `O=C(CO)[C@@H](O)[C@H](O)[C@H](O)CO`: -9.08%.
Next, `COc1ccnc(CS(=O)c2nc3cc(OC(F)F)ccc3[nH]2)c1OC` (stereo not given): 2.23%; `COC(=O)Nc1ccc(Cl)c(Cl)c1`: -2.54%; `Nc1ccccn1`: 2.87%.
As for `C=CN1CCCCCC1=O`, the “activity change, negative = cytotoxicity” value was -10.6%.
For `CN1CC(=O)N/C1=N/C(=O)Nc1cccc(Cl)c1` the value was 2.25% [at 35.3 µM]; for `CCOC(=O)c1ccccc1`, -0.116%.
For `NS(=O)(=O)Cc1noc2ccccc12` the value was 0.0484% [at 35.3 µM]; for `COc1cc(-c2ccc(=O)[nH]n2)ccc1OC(F)F`, 9.13% [at 35.3 µM].
For `CNC(=O)Nc1ccc(Cl)c(Cl)c1` the value was 1.59%; for `CC(C)NNC(=O)c1ccncc1`, -1.81% [at 35.3 µM]; for `CC(COc1ccccc1)NN` (stereo not given), -0.0448% [at 35.3 µM].
In the case of `CCCC[N+](C)(CCCC)CCCC`, the “activity change, negative = cytotoxicity” value was -2.76%.
Next, `CC(=O)OCC(=O)[C@@]1(O)[C@H](C)C[C@H]2[C@@H]3CCC4=CC(=O)C=C[C@]4(C)[C@@]3(F)[C@@H](O)C[C@@]21C`: 0.24% [at 35.3 µM].
Consider `CC(C)(N)C#N`, for which the “activity change, negative = cytotoxicity” value is 0.818%.
Next, `CCCO[Si](OCCC)(OCCC)OCCC`: -5.18%.
Consider `CCNS(=O)(=O)c1ccc(C)cc1`, for which the “activity change, negative = cytotoxicity” value is -22.7%.
`O=C(c1ccccc1O)c1ccccc1O`: the “activity change, negative = cytotoxicity” value was 2.89%.
For `O=[N+]([O-])c1cncn1CCN1CCOCC1` the value was 20.3% [at 35.3 µM]; for `NCCCC[C@H](N[C@@H](CCc1ccccc1)C(=O)O)C(=O)N1CCC[C@H]1C(=O)O`, 0.535% [at 35.3 µM]; for `CCN(C=O)CC`, 0.446%.
Consider `CCN(CC#N)c1cccc(C)c1`, for which the “activity change, negative = cytotoxicity” value is 16.7%.
For `C[C@@H]1C[C@H]2[C@@H]3C[C@H](F)C4=CC(=O)C(Cl)=C[C@]4(C)[C@@]3(F)[C@@H](O)C[C@]2(C)[C@@]1(O)C(=O)CO` the value was 13.1% [at 35.3 µM]; for `CCCCCCCCN1CCCC1=O`, 3.09%.
